# Assay results published in PubChem BioAssay.
# Active and inactive are the calls of the source.
# Experiments:
# [1] = system: Plasmodium falciparum Sir2 (PF13_0152, Sir2A); assay: pfSir2 binders on small-molecule microarrays, primary screen, biochemical, small-molecule microarray, 635 nm fluorescence (AID 1098); conditions: small-molecule microarray binding, fluorescence 635 nm; higher = more signal;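 note: score merges spot fluorescence intensity with its signal-to-noise ratio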
# [2] = small-molecule microarray binders of probe aDKK1, primary screen, biochemical, biotinylated probe, 635/667 nm fluorescence (AID 1099); conditions: higher = more signal;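 note: score merges 667nm spot fluorescence with signal to noise across triplicate slides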
# [3] = small-molecule microarray binders of probe aCHRDL2, primary screen, biochemical, biotinylated probe, 635/667 nm fluorescence (AID 1100); conditions: higher = more signal
# [4] = splicing luciferase reporter signal modulators, primary screen, spliceosome inhibition project, cell-based, HEK293, splice +/- reporter (AID 1101); conditions: luminescence, 24 h, higher = more signal, called active from +8 up or from −8 down;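 note: HEK293 cells carrying a splicing-competent luciferase reporter gene; test concentration not given here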
# [5] = target: Fibroblast growth factor 10 (Homo sapiens) (UniProt O15520); assay: FGF10 binders on small-molecule microarrays, primary screen, biochemical, small-molecule microarray, 635 nm fluorescence (AID 1102); conditions: FGF10 binding, fluorescence 635 nm, higher = more signal
# [6] = system: glycogen synthase kinase-3 (GSK3A per assay name; protocol says GSK3B); assay: GSK3 binders on small-molecule microarrays, primary screen, biochemical, small-molecule microarray, 635 nm fluorescence, GSK3A (AID 1103); conditions: small-molecule microarray binding, fluorescence 635 nm; higher = more signal; note: the record names both GSK3A and GSK3B
# [7] = target: Epidermal growth factor receptor (Homo sapiens) (UniProt P00533); assay: EGFR binders on small-molecule microarrays, primary screen, biochemical, small-molecule microarray, 635 nm fluorescence (AID 1104); conditions: EGFR binding, higher = more signal;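 note: score merges 667 nm emission intensity with spot signal to noise over triplicate slides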
# [8] = target: Follistatin-related protein 3 (Homo sapiens) (UniProt O95633); assay: FSTL3 binders on small-molecule microarrays, primary screen, biochemical, small-molecule microarray, 635 nm fluorescence (AID 1105); conditions: FSTL3 binding, higher = more signal;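 note: score merges emission near 667 nm and signal to noise per printed spot across three slides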
# [9] = target: Dickkopf-related protein 1 (Homo sapiens) (UniProt O94907); assay: DKK1 binders on small-molecule microarrays, primary screen, biochemical, small-molecule microarray, 635 nm fluorescence scan (AID 1106); conditions: DKK1 binding, higher = more signal;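 note: score merges emission near 667 nm with signal to noise over three replicate slides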
# [10] = system: Inhibin beta A chain (activin A); assay: INHBA (activin A) binders on microarrays, primary screen, biochemical, small-molecule microarray, 635 nm fluorescence scan (AID 1107); conditions: small-molecule microarray binding, higher = more signal;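 note: mouse activin A protein probed at 4.33 µg/mL on printed slides; score merges bound-protein fluorescence near 667 nm with spot signal-to-noise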
# [11] = system: Human papillomavirus type 1a protein E7 (residues 44-93); assay: HPV1a E7 fragment binders on microarrays, primary screen, biochemical, small-molecule microarray, residues 44-93, 635 nm fluorescence (AID 1108); conditions: small-molecule microarray binding, fluorescence 635 nm; higher = more signal;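 note: E7 fragment applied at 1 µg/mL in TBST for 1 h at 4 C; score combines spot fluorescence with its signal to noise ratio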
# [12] = modulators of HCV replicon luciferase signal, primary screen, HCV replication inhibitor project, Huh7 cells, luciferase reporter (AID 1109); conditions: 48 h, higher = more signal;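 note: huh7 hepatoma cells harbouring a luciferase neomycin HCV replicon reporter; luciferase luminescence as measure of HCV replicon replication; test concentration not given here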
# [13] = target: Left-right determination factor 2 (Homo sapiens) (UniProt O00292); assay: LEFTY2 binders on small-molecule microarrays, primary screen, biochemical, small-molecule microarray, 635 nm fluorescence scan (AID 1110); conditions: LEFTY2 binding, higher = more signal
# [14] = target: Calmodulin-1 (Homo sapiens) (UniProt P0DP23); assay: CALM1 binders on microarrays, EGTA buffer, profiling panel, biochemical, small-molecule microarray, Cy5-labelled CALM1 (AID 1111); conditions: Cy5-CALM1 binding fluorescence, higher = more signal;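 note: labelled calmodulin applied in Tris saline Tween buffer holding calcium plus EGTA and DTT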
# [15] = target: Calmodulin-1 (Homo sapiens) (UniProt P0DP23); assay: calcium-bound CALM1 binders on microarrays, profiling panel, artefact control for SMM control-protein annotation, biochemical, small-molecule microarray, Cy5-labelled CALM1, plus calcium (AID 1112); conditions: Cy5-CALM1 binding fluorescence, higher = more signal;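 note: score merges spot fluorescence with signal to noise from triplicate slides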
# [16] = small-molecule microarray binders of probe aWnt5a, primary screen, biochemical, biotinylated probe, 635/667 nm fluorescence (AID 1113); conditions: higher = more signal;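 note: score merges 667 nm fluorescence intensity with signal-to-noise per printed feature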
# [17] = small-molecule microarray binders of probe aShh, primary screen, biochemical, biotinylated probe, 635/667 nm fluorescence (AID 1114); conditions: higher = more signal;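 note: probe is biotin-labelled aShh protein from a stem cell growth factor screen; measures binding of labelled protein to compounds printed on the slide; score merges feature fluorescence at 667 nm with signal-to-noise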
# [18] = small-molecule microarray binders of probe aNog, primary screen, biochemical, biotinylated probe, 635/667 nm fluorescence (AID 1115); conditions: higher = more signal;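 note: probe is biotinylated aNog protein used at 0.15 µg/mL for 1 h at 4 C; z-score combines 667 nm fluorescence of each spot with its signal to noise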
# [19] = target: Torsin-1A-interacting protein 1 (Homo sapiens) (UniProt Q5JTV8); assay: LAP1 binders from COS7 cell lysate, primary screen, small-molecule microarray, 635/667 nm fluorescence (AID 1116); conditions: COS7-hLAP1 lysate binding, 635 nm fluorescence, higher = more signal
# [20] = target: Alpha-bungarotoxin (Bungarus multicinctus) (UniProt P60615); assay: alpha-bungarotoxin binders on microarray, profiling panel, artefact control for SMM control protein annotation, biochemical, small-molecule microarray, Alexa647 label, 635/667 nm fluorescence (AID 1117); conditions: alpha-BTX-A647 binding fluorescence, higher = more signal
# Sequence of Alpha-bungarotoxin (Bungarus multicinctus) (P60615 whole entry, looked up): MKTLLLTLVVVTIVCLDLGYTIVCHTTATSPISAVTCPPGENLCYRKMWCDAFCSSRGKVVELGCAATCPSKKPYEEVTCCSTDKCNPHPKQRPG
# Sequence of Torsin-1A-interacting protein 1 (Homo sapiens) (Q5JTV8 whole entry, looked up): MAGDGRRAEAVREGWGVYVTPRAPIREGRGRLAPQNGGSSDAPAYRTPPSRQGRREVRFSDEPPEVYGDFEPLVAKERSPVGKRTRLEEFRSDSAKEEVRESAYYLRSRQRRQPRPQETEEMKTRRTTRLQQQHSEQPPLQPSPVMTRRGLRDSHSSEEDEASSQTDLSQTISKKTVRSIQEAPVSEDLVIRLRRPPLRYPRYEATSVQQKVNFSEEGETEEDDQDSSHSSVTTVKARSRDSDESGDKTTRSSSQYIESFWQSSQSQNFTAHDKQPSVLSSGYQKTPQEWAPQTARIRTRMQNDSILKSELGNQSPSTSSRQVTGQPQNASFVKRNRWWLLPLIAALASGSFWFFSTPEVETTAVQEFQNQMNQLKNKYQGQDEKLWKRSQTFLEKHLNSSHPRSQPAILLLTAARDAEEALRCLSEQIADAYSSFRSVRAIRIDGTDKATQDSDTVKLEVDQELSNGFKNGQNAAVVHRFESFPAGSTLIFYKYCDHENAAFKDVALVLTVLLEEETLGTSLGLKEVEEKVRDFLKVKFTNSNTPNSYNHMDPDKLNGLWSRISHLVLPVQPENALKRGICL
# Sequence of Follistatin-related protein 3 (Homo sapiens) (O95633 whole entry, looked up): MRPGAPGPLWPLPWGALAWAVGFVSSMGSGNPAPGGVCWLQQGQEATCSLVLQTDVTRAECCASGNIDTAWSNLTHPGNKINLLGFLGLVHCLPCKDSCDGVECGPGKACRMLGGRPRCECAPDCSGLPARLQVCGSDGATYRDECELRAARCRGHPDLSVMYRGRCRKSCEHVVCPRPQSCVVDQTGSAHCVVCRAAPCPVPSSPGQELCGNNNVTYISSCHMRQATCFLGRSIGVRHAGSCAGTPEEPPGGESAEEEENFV
# Sequence of Fibroblast growth factor 10 (Homo sapiens) (O15520 whole entry, looked up): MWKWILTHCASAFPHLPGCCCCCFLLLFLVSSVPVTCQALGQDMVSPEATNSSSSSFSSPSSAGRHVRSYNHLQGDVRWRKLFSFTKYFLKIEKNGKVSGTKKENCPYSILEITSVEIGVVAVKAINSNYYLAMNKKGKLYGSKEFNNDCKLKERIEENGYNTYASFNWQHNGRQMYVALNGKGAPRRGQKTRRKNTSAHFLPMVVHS
# Sequence of Left-right determination factor 2 (Homo sapiens) (O00292 whole entry, looked up): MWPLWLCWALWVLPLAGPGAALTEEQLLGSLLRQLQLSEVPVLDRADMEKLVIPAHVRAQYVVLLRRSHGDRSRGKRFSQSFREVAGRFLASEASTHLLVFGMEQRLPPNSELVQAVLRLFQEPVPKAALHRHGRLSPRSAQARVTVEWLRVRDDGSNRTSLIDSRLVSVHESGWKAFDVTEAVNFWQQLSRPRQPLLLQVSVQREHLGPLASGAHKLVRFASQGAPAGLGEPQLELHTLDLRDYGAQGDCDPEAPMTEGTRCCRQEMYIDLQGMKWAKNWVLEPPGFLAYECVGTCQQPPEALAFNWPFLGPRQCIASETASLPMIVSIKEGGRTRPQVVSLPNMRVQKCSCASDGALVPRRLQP
# Sequence of Dickkopf-related protein 1 (Homo sapiens) (O94907 whole entry, looked up): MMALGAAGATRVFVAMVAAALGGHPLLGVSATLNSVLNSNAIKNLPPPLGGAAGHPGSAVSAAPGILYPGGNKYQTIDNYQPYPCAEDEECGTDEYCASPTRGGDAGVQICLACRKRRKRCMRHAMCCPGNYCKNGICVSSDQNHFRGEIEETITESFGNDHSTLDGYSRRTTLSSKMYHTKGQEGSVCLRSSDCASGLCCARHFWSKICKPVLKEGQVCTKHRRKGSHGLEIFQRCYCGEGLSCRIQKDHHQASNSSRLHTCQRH
# Sequence of Epidermal growth factor receptor (Homo sapiens) (P00533 whole entry, looked up): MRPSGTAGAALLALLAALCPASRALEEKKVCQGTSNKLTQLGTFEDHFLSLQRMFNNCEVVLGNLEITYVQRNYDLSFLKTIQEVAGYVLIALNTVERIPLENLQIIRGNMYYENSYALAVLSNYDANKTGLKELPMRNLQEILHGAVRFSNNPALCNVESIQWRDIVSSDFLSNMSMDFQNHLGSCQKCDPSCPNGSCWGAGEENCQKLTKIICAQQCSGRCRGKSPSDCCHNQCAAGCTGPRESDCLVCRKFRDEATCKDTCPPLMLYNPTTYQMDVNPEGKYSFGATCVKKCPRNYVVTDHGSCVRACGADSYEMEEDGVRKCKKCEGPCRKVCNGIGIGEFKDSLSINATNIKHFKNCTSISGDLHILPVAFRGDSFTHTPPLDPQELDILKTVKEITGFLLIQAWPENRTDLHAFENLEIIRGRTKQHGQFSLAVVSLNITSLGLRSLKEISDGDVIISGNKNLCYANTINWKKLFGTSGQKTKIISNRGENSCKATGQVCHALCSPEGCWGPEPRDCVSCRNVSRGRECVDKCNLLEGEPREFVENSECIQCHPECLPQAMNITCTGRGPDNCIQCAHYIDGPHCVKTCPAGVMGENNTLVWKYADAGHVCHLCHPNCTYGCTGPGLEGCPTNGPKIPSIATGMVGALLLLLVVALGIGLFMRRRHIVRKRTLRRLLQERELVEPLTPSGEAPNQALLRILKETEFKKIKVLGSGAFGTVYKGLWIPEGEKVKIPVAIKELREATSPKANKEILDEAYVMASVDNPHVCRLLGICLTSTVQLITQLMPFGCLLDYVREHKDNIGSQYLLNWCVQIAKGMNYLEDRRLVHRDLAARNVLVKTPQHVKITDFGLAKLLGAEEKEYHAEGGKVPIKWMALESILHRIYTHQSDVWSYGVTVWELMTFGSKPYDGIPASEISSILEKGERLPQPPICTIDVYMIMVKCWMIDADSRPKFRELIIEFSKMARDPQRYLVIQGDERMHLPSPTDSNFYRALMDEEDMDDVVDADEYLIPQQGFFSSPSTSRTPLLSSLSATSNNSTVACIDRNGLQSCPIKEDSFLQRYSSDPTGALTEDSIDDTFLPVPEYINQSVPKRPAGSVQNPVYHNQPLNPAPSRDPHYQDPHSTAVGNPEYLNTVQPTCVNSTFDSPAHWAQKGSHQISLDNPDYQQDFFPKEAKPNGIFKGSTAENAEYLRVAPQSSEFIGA
Compound,composite z-score [1],composite z-score [2],composite z-score [3],z-score [4],composite z-score [5],composite z-score [6],composite z-score [7],composite z-score [8],composite z-score [9],composite z-score [10],composite z-score [11],z-score [12],composite z-score [13],composite z-score [14],composite z-score [15],composite z-score [16],composite z-score [17],composite z-score [18],composite z-score [19],composite z-score [20]
COC(=O)C(CC#Cc1ccc2c(c1)[C@]1(C(=O)N2)[C@H](C(N)=O)[C@H]2C(=O)O[C@H](c3ccccc3)[C@H](c3ccccc3)N2[C@@H]1c1ccccc1OCCO)C(=O)OC,1.39,-0.109,0.567,1.09 (inactive),0.785,1.15,-0.0452,0.385,-0.151,-0.278,1.47,-3.34,0.205,0.534,0.237,-0.0721,-0.291,-0.0604,1.87,1.19
C=CC[C@]1(C(N)=O)N=C(c2ccc(OCCCO)cc2)O[C@H]1c1ccccc1N=[N+]=[N-],1.56,1.28,1.26,-0.401 (inactive),1.06,0.755,0.259,1.03,0.0701,1.48,0.811,0.304,0.0562,0.85,0.0151,0.0317,0.0611,-0.153,1.29,1.71
COC(=O)C(CC#Cc1ccc2c(c1)[C@]1(C(=O)N2)[C@H](c2ccc(OCCO)cc2)N2[C@H](c3ccccc3)[C@H](c3ccccc3)OC(=O)[C@H]2[C@@H]1C(N)=O)C(=O)OC,1.01,-0.201,0.669,0.373 (inactive),-0.122,-0.0277,-0.69,0.025,-0.531,0.161,1.41,-1.68,-0.584,0.627,-0.113,-0.156,-0.123,-0.14,-0.358,1.4
C=CCOC(=O)[C@H]1[C@@H]2C(=O)O[C@@H](c3ccccc3)[C@@H](c3ccccc3)N2[C@@H](c2ccc(OCCOC(=O)[C@H]3C[C@H]4C(=O)NCC(=O)N4[C@H]3c3ccc(O)cc3)cc2)[C@]12C(=O)Nc1ccccc12,1.33,0.101,0.116,0.417 (inactive),1.28,1.3,0.756,1.23,0.974,0.511,1.44,-2.07,0.506,1.18,-0.237,-0.0758,-0.16,-0.217,1.05,1.77
CC(C)c1ccc(NN2C(C(O)C3=C[C@H]4C[C@@H](C3)C4(C)C)C=CC3C(=O)N(c4ccccc4)C(=O)C32)cc1 (stereo not given in full),0.969,0.886,0.665,-0.0409 (inactive),0.409,0.577,0.366,0.827,0.245,0.829,0.796,-0.637,0.368,2.46,0.977,0.0403,0.907,2.06,1.54,1.64
O=C1c2ccccc2[C@@]2(Cc3ccccc3N(CC(F)(F)F)C2=O)[C@H](c2ccc(CO)cc2)N1Cc1ccccc1,-0.33,-0.449,-0.419,-0.719 (inactive),-0.0636,0.387,-0.171,0.766,0.309,1.32,-0.143,-1.22,0.2,-0.469,0.457,0.0371,0.0178,-0.238,-0.131,-0.0056
C=C(C(=O)CC[C@@H](OC(=O)c1ccccc1-c1ccccc1C(=O)O)c1ccc(OCCO)cc1)C(C)C,0.994,-0.0581,-0.375,0.379 (inactive),1.22,0.674,0.267,1.08,0.776,0.768,1.33,-2.58,0.63,0.653,-0.698,0.0162,0.108,-0.095,1.3,0.478
C=C(C(=O)CC[C@@H](OC(=O)c1ccccc1-c1ccccc1C(=O)O)c1ccc(CO)o1)C(C)C,1.07,-0.258,-0.532,0.88 (inactive),1.51,0.913,-0.132,0.648,1.12,0.927,0.476,-1.53,0.367,-0.236,-0.86,-0.118,-0.349,-0.295,1.27,0.101
[N-]=[N+]=NCc1ccccc1[C@H]1OC(c2ccc(OCCCO)cc2)=N[C@@]1(Cc1ccccc1N=[N+]=[N-])C(=O)N1CCOCC1,1.02,0.596,0.828,-0.1 (inactive),0.458,1.1,-0.292,0.29,-0.287,0.594,1.39,-2.2,-0.267,1.86,0.642,0.0115,0.539,1.44,0.506,1.4
C#CCN(C(=O)OC(C)(C)C)[C@H](CO)c1ccccc1,-0.223,-0.331,-0.601,0.234 (inactive),0.286,0.419,0.258,-0.0195,0.226,-0.415,0.486,0.712,0.353,-0.528,-0.964,-0.18,-0.138,-0.141,0.391,0.0876
CC[C@@H](O[Si](C#C[Si](C(C)C)(C(C)C)C(C)C)(C(C)C)C(C)C)c1cn([C@H](C)c2ccccc2)nn1,0.43,0.0317,-0.328,0.242 (inactive),0.403,0.136,0.533,0.658,0.432,-0.142,0.818,-0.772,0.435,-0.273,-0.0786,-0.0758,0.0637,-0.28,0.651,0.188
COc1ccc([Si](C)(C)[C@H]2[C@H](CC(=O)N(CCO)Cc3ccccc3)O[C@@]3(C(=O)N(c4ccccc4)c4ccccc43)[C@@H]2C)cc1,0.717,-0.202,-0.0698,-1.5 (inactive),0.889,0.289,0.686,1.09,0.415,0.841,1.32,-5.19,0.753,0.503,-0.0244,-0.104,0.0022,-0.519,0.105,1.17
C[N+](C)(C)CCCC[C@@H]1NC(=O)[C@H]2C[C@@H](C(=O)O)[C@@H](c3ccc(O)cc3)N2C1=O,0.327,-0.0349,0.149,-0.303 (inactive),0.158,0.984,-0.102,0.0506,0.971,0.832,0.315,3.08,0.436,-0.171,0.11,-0.147,-0.375,-0.14,1.74,0.343
COc1cccc(C)c1NC(=O)O[C@H]1[C@H](OC(=O)Nc2ccccc2-c2ccccc2)[C@@H](OC(=O)Nc2ccccc2-c2ccccc2)[C@@H](OC)O[C@@H]1CO,1.3,0.629,0.573,0.152 (inactive),1.4,1.1,0.316,1.43,0.244,0.601,1.52,-3.72,0.49,1.75,-0.136,-0.0325,-0.0211,1.08,0.809,0.949
O=C1O[C@H](c2ccccc2)[C@H](c2ccccc2)N2[C@H]1[C@@H](C(=O)O)[C@]1(C(=O)Nc3ccc(C#CC4(O)CCCCCC4)cc31)[C@H]2c1ccccc1OCCO,1.5,0.0035,-0.351,-0.767 (inactive),1.02,1.29,0.24,0.69,0.195,0.745,1.11,-2.11,0.39,1.99,1.03,0.0839,0.459,0.938,0.727,1.95
Cc1ccc(S[C@]2(C(=O)NCc3ccccc3)CC(=O)N(Cc3ccccc3Cl)[C@@H]2c2ccc(CO)cc2)cc1,1.07,0.169,0.603,-0.419 (inactive),-0.35,0.165,-1.31,-0.648,-0.743,0.0073,-0.0153,-2.79,-1.76,-0.272,0.273,-0.19,0.0858,0.308,-0.0706,-0.619
CCCCCCc1nc(Cc2cc(OC)c(OC)c(OC)c2)c(C)c2c1[Si](C(C)C)(C(C)C)OC2,0.197,-0.1,-0.35,-2.3 (inactive),0.261,0.104,-0.0718,0.237,0.163,0.987,0.495,-0.715,0.0746,-0.0235,-0.128,-0.0721,0.14,-0.0587,0.18,-0.101
